Among all 310,000 compounds or so, about 14,000 (4.5%) showed an effect of 50% or more. Effects have a minus sign here. Shown is part of a subset that was picked to be rich in strong results.
target: human ether-à-go-go-related gene (hERG) potassium channel (human, UniProt Q12809); assay: primary screen, population patch clamp on CHO cells stably expressing hERG; higher = less effect of the substance
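Note: peak tail current of the secondary pulse compared with the same well before compound.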

human ether-à-go-go-related gene (hERG) potassium channel, sequence (Q12809 whole entry, looked up): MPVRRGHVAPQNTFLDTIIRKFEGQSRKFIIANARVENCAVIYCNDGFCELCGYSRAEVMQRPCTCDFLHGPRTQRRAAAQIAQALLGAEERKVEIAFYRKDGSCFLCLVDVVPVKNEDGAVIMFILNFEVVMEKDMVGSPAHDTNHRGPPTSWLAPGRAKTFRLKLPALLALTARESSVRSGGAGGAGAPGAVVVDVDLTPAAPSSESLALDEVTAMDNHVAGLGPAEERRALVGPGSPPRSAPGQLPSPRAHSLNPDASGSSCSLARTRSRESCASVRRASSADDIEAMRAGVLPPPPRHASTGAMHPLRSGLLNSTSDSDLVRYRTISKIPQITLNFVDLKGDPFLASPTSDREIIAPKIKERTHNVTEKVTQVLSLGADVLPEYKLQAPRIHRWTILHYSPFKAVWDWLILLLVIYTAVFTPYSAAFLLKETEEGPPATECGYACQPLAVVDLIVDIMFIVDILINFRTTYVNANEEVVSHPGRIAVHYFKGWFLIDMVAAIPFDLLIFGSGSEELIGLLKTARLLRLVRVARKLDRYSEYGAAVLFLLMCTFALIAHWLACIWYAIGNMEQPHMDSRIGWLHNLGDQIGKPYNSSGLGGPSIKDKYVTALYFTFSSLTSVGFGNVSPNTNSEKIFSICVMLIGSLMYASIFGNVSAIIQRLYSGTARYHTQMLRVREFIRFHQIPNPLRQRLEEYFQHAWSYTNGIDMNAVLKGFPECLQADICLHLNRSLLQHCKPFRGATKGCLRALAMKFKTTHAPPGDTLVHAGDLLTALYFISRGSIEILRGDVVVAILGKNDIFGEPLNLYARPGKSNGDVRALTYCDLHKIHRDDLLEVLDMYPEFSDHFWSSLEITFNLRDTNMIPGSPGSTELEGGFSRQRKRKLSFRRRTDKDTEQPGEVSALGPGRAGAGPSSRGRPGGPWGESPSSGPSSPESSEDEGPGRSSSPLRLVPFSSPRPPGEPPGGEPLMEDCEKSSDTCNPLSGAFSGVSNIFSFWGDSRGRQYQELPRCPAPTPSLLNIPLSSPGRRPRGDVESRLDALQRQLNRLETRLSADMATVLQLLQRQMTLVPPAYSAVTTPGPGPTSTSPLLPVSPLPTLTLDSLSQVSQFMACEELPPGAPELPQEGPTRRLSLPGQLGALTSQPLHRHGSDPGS

Row | SMILES | hERG current change (%, negative = inhibition) at 10uM
1 | Cc1cccc(NC(=O)CN2CCN(C(=O)c3cnn(Cc4ccccc4)c3)CC2)c1C | -87.2%
2 | Cc1ccc(S(=O)(=O)N2CCN(Cc3ccco3)CC2)c(C)c1 | -35.6%
3 | O=C(OCC(=O)N1CCCC1=O)c1cc(S(=O)(=O)N2CCOCC2)ccc1F | -22.5%
4 | O=C(NCc1ccccn1)c1cc(S(=O)(=O)N2CCCCC2)ccc1Cl | 3.78%
5 | CCc1ccc(C(=O)Nc2cc3c(cc2Cl)OCCCO3)cc1 | 23.5%
6 | CCC(=O)/C=C1\Sc2ccccc2N1CC | -3.72%
7 | O=c1cc(CO)oc(C(Nc2ccccn2)c2ccc(F)cc2)c1O (centres unmarked) | 9.87%
8 | Cc1cc(N2CCN(S(=O)(=O)c3ccc(C)c(C)c3)CC2)c2ccccc2n1 | -64.6%
9 | O=C(NN1CCOCC1)c1cc(-c2ccc(Cl)c(Cl)c2)nc2ccccc12 | 10.8%
10 | O=C(N=C1SC2CS(=O)(=O)CC2N1c1ccccc1F)C1CCCCC1 (centres unmarked) | 8%
11 | CCOC(=O)N1CCN(C(=O)CN(c2cccc(C)c2)S(=O)(=O)c2ccc(C)cc2)CC1 | -39.7%
12 | Cn1c(CCN2CCN(c3ccccn3)CC2)nc2cc(NS(=O)(=O)c3ccc(Cl)cc3)ccc21 | -84.3%
13 | N=c1c(C(=O)NC2CCCCC2)cc2c(=O)n3ccccc3nc2n1Cc1ccccc1 | -69.8%
14 | Cn1c(-c2ccccc2)cnc1NCc1cc2c(cc1[N+](=O)[O-])OCO2 | -55%
15 | CCO[C@@H]1OC(C(=O)O)=C[C@H](c2cn(C(C)=O)c3ccccc23)[C@H]1CCCO | 13.7%
16 | CCN(C(=O)c1cc2c(=O)n3ccccc3nc2n1CCCOC)C1CCCCC1 | -2.32%
17 | c1ccc(CCCc2nc(-c3ccccn3)no2)cc1 | -7.53%
18 | COC(=O)c1[nH]c2ccc(Cl)cc2c1NC(=O)CCN1CCN(C2CCCCC2)CC1 | -80%
19 | O=c1[nH]cccc1-c1nc2ccccc2n1Cc1ccc(F)cc1 | -22.5%

Row | SMILES | hERG current change (%, negative = inhibition) at 10uM
20 | CN(C)Cc1nc2c([nH]1)c(=O)n(C)c(=O)n2C | -0.353%
21 | C/C=C(/C)C(=O)O[C@@H]1c2cc3c(c(OC)c2-c2c(cc(OC)c(OC)c2OC)[C@@H](OC(C)=O)[C@@H](C)[C@H]1C)OCO3 | 4.78%
22 | C[C@@H](C(=O)NCc1ccccc1)[C@H]1C[C@]1(C)[C@H](NC(=O)OCc1ccccc1)c1ccccc1 | -21.3%
23 | CCOc1ccccc1C1CC(c2ccccc2)Nc2nc(N)nn21.Cl (centres unmarked) | -11.9%
24 | CC1(C)S[C@@H]2[C@H](NC(=O)COc3ccccc3)C(=O)N2C1C(=O)OCc1ccccc1 (some centres unmarked) | -48.1%
25 | CCc1ccc2[nH]c(=O)c(C(c3nnnn3Cc3ccc(OC)cc3)N3CCOCC3)cc2c1 (centres unmarked) | -19.1%
26 | O=C(c1cc(COc2ccc(F)cc2Cl)on1)N1CCCCC1c1cccnc1 (centres unmarked) | -41.8%
27 | O=C(/C=C/c1ccc(Cl)cc1)N(Cc1ccccc1)C1CCS(=O)(=O)C1 (centres unmarked) | -75%
28 | O=C(NCCc1ccccc1)C1CC(=O)N(CCc2ccccc2)C1 (centres unmarked) | 6.57%
29 | O=c1[nH]c(CSc2nnc(-c3ccncc3)n2Cc2ccco2)nc2ccccc12 | -58.2%
30 | COc1ccc(-c2nc3c4ccccc4ccn3c2CN2CCCCC2)cc1OC.Cl | 0.736%
31 | CN(Cc1cn(Cc2ccccc2)nc1-c1ccc2c(c1)OCO2)Cc1nccn1C | -32.7%
32 | COc1ccc(-c2cn(CCO)c(-c3ccc(Cl)nc3)n2)cc1 | -9.71%
33 | O=C(NC1CCN(S(=O)(=O)c2cccc(F)c2)CC1)c1ccc(F)cc1 | 14.6%
34 | COc1ccc(N2CCN(C(=O)c3cc(=O)c4cc(C)ccc4o3)CC2)cc1 | -38.1%
35 | O=C(NCCc1ccccc1F)C1CCC(=O)N(Cc2ccc(Cl)cc2)C1 (centres unmarked) | -32.5%
36 | CCOC(=O)C1(Cc2ccccc2)CCN(Cc2cn(CC(=O)OC)c3ccccc23)CC1 | -78.1%
37 | CN1C(=O)c2ccccc2C(C(=O)O)C1c1cccc(F)c1 (centres unmarked) | 0.483%
38 | COc1ccccc1N(CC(=O)NCc1ccccc1)C(=O)CCC(=O)Nc1cc(C)ccn1 | -9.35%

Row | SMILES | hERG current change (%, negative = inhibition) at 10uM
39 | O=[N+]([O-])c1ccc(C(O)C[n+]2ccccc2)cc1.[I-] (centres unmarked) | 12%
40 | COc1ccc(OC)c(C(C(=O)NC2CCCCC2)N(C(=O)c2snc(C(N)=O)c2N)c2ccccc2OC)c1 (centres unmarked) | 14.8%
41 | Cc1ccc(CN2C(=O)CCC2C(=O)NCc2ccc3c(c2)OCO3)cc1 (centres unmarked) | -17.4%
42 | N#C/C(=C\c1ccco1)C(=O)NCc1ccccc1 | 4.87%
43 | O=c1c2ccccc2nnn1-c1ccc(Br)cc1 | 12%
44 | Cc1c(Cl)cccc1NC(=S)/C(=C(\[O-])c1ccc(Cl)s1)[n+]1ccccc1 | 3.76%
45 | COc1ccc(S(=O)(=O)Cc2ccc(C(=O)NC3CCC(C)CC3)o2)cc1 (centres unmarked) | -15.8%
46 | Cc1ccccc1NC(=O)C1CCCN(S(=O)(=O)c2ccc3c(c2)C(C)(C)C(=O)N3C)C1 (centres unmarked) | 6.82%
47 | O=C(CN1CCC(n2nnc3ccccc32)CC1)NCc1cccs1 | -60.2%
48 | CN1CCN(CC(=O)Nc2nc3ccccc3s2)CC1.O=CO | -5.53%
49 | COC(=O)c1ccc(N2CCOCC2)c(NC(=O)c2cccs2)c1 | -5.27%
50 | COc1cc(OC)c(C(=O)OCC(=O)c2cc(C)n(CC3CCCO3)c2C)cc1OC (centres unmarked) | 13.3%
51 | Cc1c(C)c2ccc(OCC(=O)Nc3ccc(N4CCC(C)CC4)cc3)cc2oc1=O | 14.7%
52 | Cc1ccc(C2(CCN)CCOC(C(C)C)C2)cc1 (centres unmarked) | 17%
53 | CCOC(=O)c1ccccc1NC(=O)COC(=O)c1ccccc1C(=O)N(C)c1ccccc1 | -23.5%
54 | CCN(C(=O)COC(=O)CNC(=O)c1ccc(C)s1)c1ccccc1 | 16.5%
55 | CN(Cc1ccccc1)S(=O)(=O)c1ccc(N2CCCC2=O)cc1 | -12.7%
56 | CN(C)CCN(C(=O)CCS(=O)(=O)c1ccccc1)c1nc2cc3c(cc2s1)OCO3.Cl | 7.43%

From article PMC4336329 (PLoS ONE, 2015)
